In PubChem BioAssay AID1159580 (chemical genetic matrix, 2015):
Out of some 5,500 compounds screened, about 2,000 (36%) were called active. Inconclusive results (about 18%) are left out. Rule as the data show it: active = normalized growth mostly below about 0.91 (no sharp cut-off); inconclusive = no clear call, values can overlap the other calls; inactive = mostly above about 0.92. The list shows a part of the results.

Assay: chemical genetic growth profiling, strain panel (AID 1159580);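 also: tested at 20 µM; growth read once vehicle control cultures reached saturation at 30 °C; 1 = growth at the plate median or of vehicle wells; lower values mean less growth of the strain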
Conditions: growth OD

Measured: normalized growth

CC(=O)OCC(=O)[C@@]1(O)CCC2C3CCC4=CC(=O)CC[C@]4(C)[C@@]3(F)[C@@H](O)C[C@@]21C (stereo partly specified)
inactive: S. cerevisiae deletion strains, locus YJR066W, strain TOR1, stronger effect = lower value 0.939 | S. cerevisiae deletion strains, locus YKL009W, strain mrt4, stronger effect = lower value 0.973 | S. cerevisiae deletion strains, locus YKL068W, stronger effect = lower value 1.01 | S. cerevisiae deletion strains, locus YKL085W, strain MDH1 (second series), stronger effect = lower value 1.01 | S. cerevisiae deletion strains, locus YKL085W, strain MDH1, stronger effect = lower value 1.01 | S. cerevisiae deletion strains, locus YKL160W, strain elf1, stronger effect = lower value 1.03 | S. cerevisiae deletion strains, locus YKL190W, strain CNB1, stronger effect = lower value 1 | S. cerevisiae deletion strains, locus YKR001C, strain vps1, stronger effect = lower value 0.987 | S. cerevisiae deletion strains, locus YKR026C, strain gcn3, stronger effect = lower value 1.02 | S. cerevisiae deletion strains, locus YKR091W, strain srl3, stronger effect = lower value 1 | S. cerevisiae deletion strains, locus YLL001W, strain dnm1, stronger effect = lower value 1.03 | S. cerevisiae deletion strains, locus YLL026W, stronger effect = lower value 1.01 | S. cerevisiae deletion strains, locus YLL041C, strain sdh2, stronger effect = lower value 1.01 | S. cerevisiae deletion strains, locus YLR027C, strain aat2, stronger effect = lower value 1.02 | S. cerevisiae deletion strains, locus YLR039C, strain RIC1, stronger effect = lower value 1.04 | S. cerevisiae deletion strains, locus YLR058C, strain SHM2, stronger effect = lower value 1.01 | S. cerevisiae deletion strains, locus YLR102C, strain apc9, stronger effect = lower value 1.01 | S. cerevisiae deletion strains, locus YLR113W, strain HOG1, stronger effect = lower value 0.992 | S. cerevisiae deletion strains, locus YLR221C, strain rsa3, stronger effect = lower value 1.02 | S. cerevisiae deletion strains, locus YLR258W, strain gsy2, stronger effect = lower value 1.01 | S. cerevisiae deletion strains, locus YLR262C, strain YPT6 (second series), stronger effect = lower value 1.03 | S. cerevisiae deletion strains, locus YLR262C, strain YPT6, stronger effect = lower value 1.01 | S. cerevisiae deletion strains, locus YLR268W, strain sec22, stronger effect = lower value 0.985 | S. cerevisiae deletion strains, locus YLR320W, strain mms22, stronger effect = lower value 1.05 | S. cerevisiae deletion strains, locus YLR330W, strain CHS5, stronger effect = lower value 1.01 | S. cerevisiae deletion strains, locus YLR342W, strain FKS1 (second series), stronger effect = lower value 1.02 | S. cerevisiae deletion strains, locus YLR342W, strain FKS1, stronger effect = lower value 1.01 | S. cerevisiae deletion strains, locus YLR357W, strain rsc2, stronger effect = lower value 1.01 | S. cerevisiae deletion strains, locus YLR370C, strain arc18, stronger effect = lower value 1.02 | S. cerevisiae deletion strains, locus YLR371W, strain rom2, stronger effect = lower value 1 | S. cerevisiae deletion strains, locus YLR384C, strain iki3, stronger effect = lower value 1.02 | S. cerevisiae deletion strains, locus YLR418C, strain cdc73, stronger effect = lower value 1.01 | S. cerevisiae deletion strains, locus YML016C, strain PPZ1, stronger effect = lower value 1 | S. cerevisiae deletion strains, locus YML032C, strain rad52, stronger effect = lower value 0.992 | S. cerevisiae deletion strains, locus YML120C, strain ndi1, stronger effect = lower value 1.03 | S. cerevisiae deletion strains, locus YML124C, strain tub3, stronger effect = lower value 1.01 | S. cerevisiae deletion strains, locus YMR058W, strain fet3, stronger effect = lower value 1.02 | S. cerevisiae deletion strains, locus YMR078C, strain ctf18, stronger effect = lower value 1.01 | S. cerevisiae deletion strains, locus YMR125W, strain sto1, stronger effect = lower value 1.01 | S. cerevisiae deletion strains, locus YMR129W, stronger effect = lower value 1.01 | S. cerevisiae deletion strains, locus YMR205C, strain PFK2, stronger effect = lower value 1.02 | S. cerevisiae deletion strains, locus YMR223W, strain ubp8, stronger effect = lower value 1.03 | S. cerevisiae deletion strains, locus YMR231W, strain pep5, stronger effect = lower value 1.01 | S. cerevisiae deletion strains, locus YMR307W, strain GAS1, stronger effect = lower value 1.01 | S. cerevisiae deletion strains, locus YNL067W, strain RPL9B, stronger effect = lower value 0.998 | S. cerevisiae deletion strains, locus YNL071W, strain lat1, stronger effect = lower value 1.02 | S. cerevisiae deletion strains, locus YNL128W, strain TEP1, stronger effect = lower value 1.02 | S. cerevisiae deletion strains, locus YNL153C, strain GIM3, stronger effect = lower value 1.01 | S. cerevisiae deletion strains, locus YNL183C, strain NPR1, stronger effect = lower value 0.957 | S. cerevisiae deletion strains, locus YNL209W, strain ssb2, stronger effect = lower value 1.01 | S. cerevisiae deletion strains, locus YNL233W, strain BNI4, stronger effect = lower value 1 | S. cerevisiae deletion strains, locus YNL248C, strain rpa49, stronger effect = lower value 1.02 | S. cerevisiae deletion strains, locus YNL271C, strain bni1, stronger effect = lower value 1.01 | S. cerevisiae deletion strains, locus YNL298W, strain CLA4, stronger effect = lower value 0.986 | S. cerevisiae deletion strains, locus YNL307C, strain MCK1, stronger effect = lower value 1.02 | S. cerevisiae deletion strains, locus YNL322C, strain KRE1 (second series), stronger effect = lower value 1.02 | S. cerevisiae deletion strains, locus YNR049C, strain mso1, stronger effect = lower value 1.01 | S. cerevisiae deletion strains, locus YNR052C, strain pop2, stronger effect = lower value 1 | S. cerevisiae deletion strains, locus YOL012C, strain htz1 0.967 | S. cerevisiae deletion strains, locus YOL147C, strain pex11, stronger effect = lower value 1 | S. cerevisiae deletion strains, locus YOR001W, strain rrp6, stronger effect = lower value 1 | S. cerevisiae deletion strains, locus YOR061W, strain CKA2, stronger effect = lower value 1.01 | S. cerevisiae deletion strains, locus YOR069W, strain VPS5, stronger effect = lower value 1.01 | S. cerevisiae deletion strains, locus YOR070C, strain gyp1, stronger effect = lower value 1.03 | S. cerevisiae deletion strains, locus YOR080W, strain dia2, stronger effect = lower value 1.01 | S. cerevisiae deletion strains, locus YOR083W, strain WHI5, stronger effect = lower value 1.03 | S. cerevisiae deletion strains, locus YOR106W, strain vam3, stronger effect = lower value 1.03 | S. cerevisiae deletion strains, locus YOR136W, strain idh2, stronger effect = lower value 0.989 | S. cerevisiae deletion strains, locus YOR144C, strain elg1, stronger effect = lower value 1 | S. cerevisiae deletion strains, locus YOR184W, strain ser1, stronger effect = lower value 0.997 | S. cerevisiae deletion strains, locus YOR231W, strain MKK1, stronger effect = lower value 1 | S. cerevisiae deletion strains, locus YOR265W, strain rbl2, stronger effect = lower value 1.02 | S. cerevisiae deletion strains, locus YOR270C, strain vph1, stronger effect = lower value 1.03 | S. cerevisiae deletion strains, locus YOR290C, strain snf2, stronger effect = lower value 0.997 | S. cerevisiae deletion strains, locus YOR316C, strain cot1, stronger effect = lower value 1.01 | S. cerevisiae deletion strains, locus YPL051W, strain arl3, stronger effect = lower value 1.04 | S. cerevisiae deletion strains, locus YPL078C, strain atp4, stronger effect = lower value 1.02 | S. cerevisiae deletion strains, locus YPL106C, strain sse1, stronger effect = lower value 1.02 | S. cerevisiae deletion strains, locus YPL240C, strain hsp82, stronger effect = lower value 0.994 | S. cerevisiae deletion strains, locus YPL256C, strain CLN2, stronger effect = lower value 1 | S. cerevisiae deletion strains, locus YPR119W, strain clb2, stronger effect = lower value 0.997 | S. cerevisiae deletion strains, locus YPR141C, strain kar3, stronger effect = lower value 1 | S. cerevisiae deletion strains, locus YPR163C, strain tif3, stronger effect = lower value 1 | S. cerevisiae deletion strains, locus YPR167C, strain met16, stronger effect = lower value 0.999 | S. cerevisiae deletion strains, strain wtn01, stronger effect = lower value 0.995 | S. cerevisiae strains, strain wild type, stronger effect = lower value 1.01
